Screening data (PubChem BioAssay)
Only some compounds are listed: those with a hit (about 18% of all), similar ones and a draw of the others.
LDHA block – qHTS assay for inhibitors of human lactate dehydrogenase; L-lactate dehydrogenase A chain (Homo sapiens), P00338; purified LDHA, NADH/diaphorase-resazurin fluorescence; hits give low values; activity change, % (values are at about 110 or 230 µM); 480,000 tested, 0.15% active; AID 1347041, 2019; in the data active means activity change below about -30%; inconclusive means mostly about -25% to -30%
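LDH5 2 nM; NADH 0.06 mM, pyruvate 0.2 mM; 200 mM Tris pH 7.4, EDTA, Tween-20; 5 min RT. Detection: diaphorase 0.133 mg/mL + resazurin 37 µM, fluorescence ex540/em590 at 0 and 20 min; normalized to enzyme-free and DMSO wells.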
VP16 counter – VP16 counterscreen qHTS for inhibitors of ROR gamma transcriptional activity; Drosophila S2 Gal4-VP16 UAS-luciferase, luminescence, 20 h; Potency, µM (top dose mostly 53.6 µM), actives largely listed as inhibitors; 310,000 tested, 3.5% active; AID 2546, 2010;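 further: Gal4-VP16 expression switched on by copper sulfate through the metallothionein promoter; nearly all actives have a fitted effect of over 50% in size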
IL-1B inflam inh – qHTS for Inhibitors of Inflammasome Signaling: IL-1-beta AlphaLISA Primary Screen | activity change, % at 57.5 µM | AID 743279, 2014 | 360,000 tested, 4.7% active | THP-1 LPS/ATP IL-1B secretion, AlphaLISA, 16 h; hits give low values; in the data active means activity change below about -50%; inconclusive means mostly about -30% to -49%
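THP-1 cells pretreated 1 hr with compounds (up to 57.5 uM final), then stimulated with LPS (250 ng/mL final) plus ATP (1.25 mM final); secreted IL-1B measured by AlphaLISA after 16 hr, decreased signal indicating inhibition.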
TDP1 cell noCPT – qHTS for Inhibitors of human tyrosyl-DNA phosphodiesterase 1 (TDP1): qHTS in cells in absence of CPT. Potency, µM (doses to about 46.2 µM), hits mostly inhibitors. AID 686978, 2013. 420,000 tested, 15% active. DT40 Tdp1-/- hTDP1 cells, no CPT, ATP luminescence, 48 h; further: nearly all actives have a fitted effect of over 55% in size
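Chicken DT40 Tdp1-/- cells stably complemented with human TDP1 were seeded at 400 cells/well with DMSO in place of 20 nM camptothecin. After compound pinning, cells grew at least 48 hr at 37 °C; viability read by CellTiter-Glo luminescence.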
DT40 TDP1 CPT – qHTS for Inhibitors of human tyrosyl-DNA phosphodiesterase 1 (TDP1): qHTS in cells in presence of CPT; chicken DT40 Tdp1-/-;hTDP1 cells + 20 nM CPT, ATP luminescence, 48 h; Potency, µM (doses to about 46.2 µM), hits mostly inhibitors; 420,000 tested, 12% active; AID 686979, 2013; further: nearly all actives have a fitted effect of over 55% in size
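Chicken DT40 Tdp1-/- cells complemented with human TDP1, 400 cells/well, exposed to compounds plus 20 nM camptothecin for at least 48 h at 37 C; viability read as ATP content by CellTiter-Glo luminescence.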
RORgamma inh – qHTS for inhibitors of ROR gamma transcriptional activity | Drosophila S2 Gal4-RORgamma UAS-luciferase reporter, 20 h | AID 2551, 2010 | Nuclear receptor ROR-gamma (Mus musculus), P51450 | Potency, µM (highest dose often 53.6 µM), most hits filed as inhibitors | 310,000 tested, 5.4% active; further: nearly all actives have a fitted effect of over 60% in size
Target sequence (P51450 whole entry, looked up, the tested form may be a part): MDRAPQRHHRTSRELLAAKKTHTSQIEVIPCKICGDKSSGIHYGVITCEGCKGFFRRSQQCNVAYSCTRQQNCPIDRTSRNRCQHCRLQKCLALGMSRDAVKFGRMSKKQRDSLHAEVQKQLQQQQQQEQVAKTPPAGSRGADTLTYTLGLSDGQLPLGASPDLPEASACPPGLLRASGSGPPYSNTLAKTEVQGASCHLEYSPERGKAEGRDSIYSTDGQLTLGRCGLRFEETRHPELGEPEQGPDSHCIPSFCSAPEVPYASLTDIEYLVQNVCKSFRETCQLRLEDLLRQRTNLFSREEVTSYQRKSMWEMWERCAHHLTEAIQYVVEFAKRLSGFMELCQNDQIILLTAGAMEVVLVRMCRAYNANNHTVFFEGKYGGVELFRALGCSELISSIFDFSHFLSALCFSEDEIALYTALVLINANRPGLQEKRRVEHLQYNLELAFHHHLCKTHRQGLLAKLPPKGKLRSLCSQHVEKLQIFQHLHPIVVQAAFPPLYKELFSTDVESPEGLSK
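Drosophila Schneider cells stably carrying a metallothionein-driven Gal4 DBD–ROR gamma fusion and a UAS-Photinus luciferase reporter were exposed to compound for 1 hr, then induced with copper sulfate (700 uM final) for 20 hr at ambient temperature before luminescence reading.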
A number is an active result. Unless noted, the call rests on the fitted dose curve; in most records, active means well fitted curve in the direction sought with a large enough effect; inconclusive means small, poorly fitted or top-dose-only effect, or another doubt; inactive means no such curve, though single readings can be large; an effect the other way counts as inactive or inconclusive.

COc1ccc(NC(=O)c2cc(-c3ccccc3)nc3c2c(C)nn3-c2ccccc2)c(OC)c1 was read as LDHA block inactive, VP16 counter inactive, IL-1B inflam inh inactive, TDP1 cell noCPT inconclusive, DT40 TDP1 CPT inconclusive and RORgamma inh inactive.
Screening CC1=CC(C)(C)n2c(O)c(N=NC(N)=S)c3c(C)c(C)cc1c32 returned LDHA block inactive, VP16 counter inactive, IL-1B inflam inh inactive, TDP1 cell noCPT inactive, DT40 TDP1 CPT inactive and RORgamma inh inactive.
For CC(C)(C)c1ccc(C2=CSC3=NCCN23)cc1 the results were LDHA block inactive, VP16 counter inactive, IL-1B inflam inh inconclusive, TDP1 cell noCPT inconclusive, DT40 TDP1 CPT inconclusive and RORgamma inh 10µM.
Screening C=C(C)CSc1nc2c(c(=O)[nH]c(=O)n2C)n1CCCc1ccccc1 returned LDHA block inactive.
COC(=O)CC(C(=O)OC)N1CCCC1 (stereo not drawn) was read as LDHA block inactive.
For COc1cccc2cc(C(=O)CC3(O)C(=O)N(Cc4ccccc4)c4ccccc43)c(=O)oc12 (stereo not drawn) the results were LDHA block inactive, VP16 counter inactive, IL-1B inflam inh inactive, TDP1 cell noCPT 6.51µM, DT40 TDP1 CPT 13µM and RORgamma inh inactive.
For O=C(O)c1ccccc1C(=O)N1CC=C(c2ccccc2)CC1 the results were LDHA block inactive, VP16 counter inactive, IL-1B inflam inh inactive, TDP1 cell noCPT 26µM, DT40 TDP1 CPT inconclusive and RORgamma inh inactive.
Screening Cc1cc(C)nc(N/N=C/c2ccccc2OCc2ccc([N+](=O)[O-])cc2)n1 returned LDHA block inactive, VP16 counter inconclusive, IL-1B inflam inh inactive, TDP1 cell noCPT inconclusive, DT40 TDP1 CPT inconclusive and RORgamma inh 14µM.
Screening O=C(Nc1ccccc1)c1nc[nH]c1C(=O)NCCN(CCNC(=O)c1[nH]cnc1C(=O)Nc1ccccc1)CCNC(=O)c1[nH]cnc1C(=O)Nc1ccccc1 returned LDHA block inactive, IL-1B inflam inh inactive, TDP1 cell noCPT 23.1µM and DT40 TDP1 CPT inconclusive.
Cc1cccc(-c2ccccc2N)c1 was read as LDHA block inactive.
Cc1ccc(C(=O)NCC(C)NC(=O)c2ccc(C)c(C)c2)cc1C (stereo not drawn) was read as LDHA block inactive, IL-1B inflam inh inactive, TDP1 cell noCPT 25.9µM and DT40 TDP1 CPT inconclusive.
Screening COc1ccccc1N1CCN(C(=O)c2cc3c(=O)n(Cc4cccs4)ccc3nc2C)CC1 returned LDHA block inactive, TDP1 cell noCPT inconclusive and DT40 TDP1 CPT inconclusive.
Cc1cc(NC(=O)Cc2ccccc2C)no1 was read as LDHA block inactive, VP16 counter inactive, IL-1B inflam inh inactive, TDP1 cell noCPT inactive, DT40 TDP1 CPT 23.1µM and RORgamma inh inactive.
`CC(C)(C)c1ccc2c(c1)OC(C(=O)N/N=C\c1ccc(-c3cccc(C(=O)O)c3)o1)CO2` (stereo not drawn) gave LDHA block inactive, VP16 counter inactive, IL-1B inflam inh inactive, TDP1 cell noCPT inactive, DT40 TDP1 CPT inactive and RORgamma inh inactive.
O=C(Nc1ccc(Cl)cc1C(F)(F)F)c1ccccc1F was read as LDHA block inactive.
Screening S=c1[nH]nc(Cc2ccc(Br)cc2)n1/N=C/c1ccc(Cl)cc1 returned LDHA block inactive, VP16 counter inactive, IL-1B inflam inh -63, TDP1 cell noCPT inconclusive, DT40 TDP1 CPT inconclusive and RORgamma inh inactive.
For Nc1nonc1C(=O)NCCNCc1cc(Br)ccc1OCc1ccc(F)cc1 the results were LDHA block inactive, VP16 counter 13µM, IL-1B inflam inh -65, TDP1 cell noCPT 10µM, DT40 TDP1 CPT 10µM and RORgamma inh inactive.
Screening CC1OC(CCc2cccc(Cl)c2)Cc2[nH]c(=S)[nH]c(=O)c21 (stereo not drawn) returned LDHA block inactive, IL-1B inflam inh inactive, TDP1 cell noCPT 25.9µM and DT40 TDP1 CPT inconclusive.
Screening Cc1cccc(Cn2c(SCc3ccc(C(=O)NC4CCCCC4)cc3)nc3ccncc32)c1 returned LDHA block inactive, TDP1 cell noCPT inactive and DT40 TDP1 CPT inactive.
Screening Cc1nc2ccc(NC(=O)c3ccco3)cc2s1 returned LDHA block inactive, VP16 counter inactive, IL-1B inflam inh inactive, TDP1 cell noCPT inactive, DT40 TDP1 CPT inactive and RORgamma inh inactive.
For Cc1cc(NC(=S)NC(=O)/C=C/c2ccc(S(=O)(=O)N3CCOCC3)cc2)ccc1Br the results were LDHA block inactive, VP16 counter inactive, IL-1B inflam inh -87.8, TDP1 cell noCPT 14.6µM, DT40 TDP1 CPT inconclusive and RORgamma inh 7.08µM.
For N#CC1C(=N)Cc2ccccc2-c2ccccc21 (stereo not drawn) the results were LDHA block inactive, IL-1B inflam inh inactive, TDP1 cell noCPT 21µM and DT40 TDP1 CPT inconclusive.
CCOc1ccc(CCNC(=O)c2cc3c(C)nccc3[nH]c2=O)cc1OCC was read as LDHA block inactive, VP16 counter inactive, IL-1B inflam inh inactive, TDP1 cell noCPT 13µM, DT40 TDP1 CPT 11.6µM and RORgamma inh inactive.
`COc1ccc(S(=O)(=O)N2CCCCCC2)cc1C(=O)N1CCCCC1` gave LDHA block inactive, VP16 counter inconclusive, IL-1B inflam inh inactive, TDP1 cell noCPT inactive, DT40 TDP1 CPT inactive and RORgamma inh 1.4µM.
For COc1ccc(C(C)NC(=O)CCc2ccccc2)cc1 (stereo not drawn) the results were LDHA block inactive, VP16 counter inactive, IL-1B inflam inh inactive, TDP1 cell noCPT inactive, DT40 TDP1 CPT inactive and RORgamma inh inactive.
For C/C(=N\NC(=O)c1ccc(O)cc1)c1cc2ccccc2o1 the results were LDHA block inactive, VP16 counter 10µM, IL-1B inflam inh inactive, TDP1 cell noCPT inconclusive, DT40 TDP1 CPT inactive and RORgamma inh 6.31µM.
For Cc1ccc(C)c(C(=O)Cn2nc(C(=O)O)c3ccccc3c2=O)c1 the results were LDHA block inactive.
Cc1cc(F)ccc1NC(=O)C1CCN(c2cnc3ccccc3n2)CC1 was read as LDHA block inactive.
